For 14 compounds, Potency and viability results are on record in PubChem BioAssay (NCATS).

The nature of experiment [1]: Quantitative High-Throughput drug screen in 47 multiple myeloma cell lines against the NCATS MIPE library collection: LP1_DSMZ cell viability assay (AID 1918982). Note: nearly all actives have a fitted effect of over 35% in size. The essentials: (§1)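 Myeloma cells (500/well) treated with MIPE 4.0 compounds for 48 h at 37 °C, 5% CO2. Viability read as ATP via CellTiter-Glo luminescence after 5 min at RT; DMSO-only wells = 100%, media-only = 0% viability.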

A short description of experiment [2]: Quantitative High-Throughput drug screen in 47 multiple myeloma cell lines against the NCATS MIPE library collection: KMS28PE_JCRB cell viability assay (AID 1918983). Note: nearly all actives have a fitted effect of over 35% in size. The method in brief:
as §1

Experiment [3] in a line: Quantitative High-Throughput drug screen in 47 multiple myeloma cell lines against the NCATS MIPE library collection: L363_DSMZ cell viability assay (AID 1918984). Note: nearly all actives have a fitted effect of over 40% in size. The essentials: as §1
Experiment [4] can be described thus: Quantitative High-Throughput drug screen in 47 multiple myeloma cell lines against the NCATS MIPE library collection: KMS34_JCRB cell viability assay (AID 1918985). Note: nearly all actives have a fitted effect of over 40% in size. The essentials: as §1
Experiment [5] is described as follows: Quantitative High-Throughput drug screen in 47 multiple myeloma cell lines against the NCATS MIPE library collection: OCIMY7_PLB cell viability assay (AID 1918987). Note: nearly all actives have a fitted effect of over 65% in size. The note with it: OCI-MY7 myeloma viability, CellTiter-Glo ATP, 48 h; viability (% of DMSO): at 45.8 µM (top of the series). The essentials:
as §1

A short description of experiment [6]: Quantitative High-Throughput drug screen in 47 multiple myeloma cell lines against the NCATS MIPE library collection: OPM1_PLB cell viability assay (AID 1918989). Note: nearly all actives have a fitted effect of over 40% in size. The method in brief: as §1
Experiment [7] can be described thus: Quantitative High-Throughput drug screen in 47 multiple myeloma cell lines against the NCATS MIPE library collection: XG6_PLB cell viability assay (AID 1919865). Note: nearly all actives have a fitted effect of over 40% in size. The essentials: as §1
A short description of experiment [8]: Quantitative High-Throughput drug screen in 47 multiple myeloma cell lines against the NCATS MIPE library collection: OCIMY5_PLB cell viability assay (AID 1918988). Note: nearly all actives have a fitted effect of over 65% in size. The essentials: as §1
A short description of experiment [9]: Quantitative High-Throughput drug screen in 47 multiple myeloma cell lines against the NCATS MIPE library collection: SKMM1_PLB cell viability assay (AID 1919863). Note: nearly all actives have a fitted effect of over 35% in size. The note with it: SKMM1 myeloma viability, CellTiter-Glo ATP, 48 h; viability: hits give low values. The essentials: as §1
The nature of experiment [10]: Quantitative High-Throughput drug screen in 47 multiple myeloma cell lines against the NCATS MIPE library collection: U266_ATCC cell viability assay (AID 1919864). Note: nearly all actives have a fitted effect of over 35% in size. The essentials:
as §1

Inconclusive results are not listed. Values without a mark were called inactive. Activity calls are given as the source filed them. Calls come from the whole dose curve; as a rule, active = well fitted cell-killing curve with a large enough effect; inconclusive = small, poorly fitted or top-dose-only effect, or effect the other way; inactive = no such curve, though single readings can be large or run the other way.
Potency is the fitted concentration of half-maximal effect.

Consider `Cc1cc(O)c2c(c1)C(=O)c1cccc(O)c1C2=O`, for which the Potency result in experiment [1], in experiment [2], in [3], in [4], in [5] and in experiment [6] was “inactive” each time. Besides, the Potency result in experiment [7] is “inactive”.
As to `Cc1cncc2cccc(S(=O)(=O)N3CCCN(C(=O)CN)C[C@@H]3C)c12`, the Potency entry in experiment [1], in [3] and in experiment [6] was “inactive” throughout. In addition, the Potency in experiment [2] was 18.7 µM (active); in experiment [5] it was 11.8 µM (active); in experiment [8], 1.48 µM (active); in [7], 14.8 µM (active).
`COc1cc(O)c2c(c1)C1OC1C[C@H](O)[C@H](O)C(=O)C=CC[C@H](C)OC2=O` (stereo partly drawn): the Potency was 5.26 µM (active) in experiment [1]; 5.9 µM (active) in [2]; 2.35 µM (active) in experiment [3]; 0.372 µM (active) in [5]; 3.72 µM (active) in [8]; 5.26 µM (active) in experiment [6]. Besides, the Potency in experiment [9], in experiment [10] and in [7] was 4.69 µM (active) in each case.
In the case of `O=c1ccn([C@@H]2O[C@H](CO)[C@H](O)[C@@H]2F)c(=O)[nH]1`, the Potency entry in [1], in experiment [2], in experiment [3], in [4], in experiment [8] and in experiment [6] was “inactive” throughout. Besides, the viability in experiment [9] is 118%. Moreover, the Potency is 5.9 µM (active) in experiment [10] and 7.43 µM (active) in experiment [7].
As for `CC(C=CC1=C(C)CCCC1(C)C)=CC=CC(C)=CC(=O)Nc1ccc(O)cc1`, the Potency in [1] was 17.1 µM (active); in [2] it was 21.5 µM (active); in experiment [4] it was 17.1 µM (active); in [5], 4.29 µM (active); in [8], 9.59 µM (active); in experiment [6], 3.4 µM (active). In addition, the results for the Potency in experiment [9], in experiment [10] and in experiment [7] were 19.1 µM (active), 38.2 µM (active) and 13.6 µM (active), respectively.
With `Cc1cnn(C)c1C(=O)Nc1cc(Nc2ccc3c(C=Cc4ccccn4)n[nH]c3c2)ccc1F`, the Potency in experiment [1] is 20.9 µM (active); in experiment [2], 29.6 µM (active); in [3], 4.69 µM (active); in [6] it was 4.69 µM (active); in experiment [9], 20.9 µM (active); in [10], 20.9 µM (active). Further, the Potency in experiment [7] is 5.9 µM (active).
In the case of `C=CC1=C(C(=O)O)N2C(=O)[C@@H](NC(=O)C(=NO)c3csc(N)n3)[C@H]2SC1`, the Potency result in [1], in [2], in experiment [4], in experiment [8] and in [6] was “inactive” throughout.
`COC(=O)[C@@H]1[C@H]2C[C@@H]3c4[nH]c5ccccc5c4CCN3C[C@@H]2CC[C@@H]1O`: the Potency result in experiment [1], in [2], in [3], in experiment [5], in experiment [6] and in experiment [7] was “inactive” throughout.
For the compound `O=C1c2c(O)cccc2[C@@H]([C@@H]2O[C@H](CO)[C@@H](O)[C@H](O)[C@H]2O)c2cc(CO)cc(O)c21`, the Potency entry in experiment [1], in [2], in [4], in experiment [5], in experiment [8] and in experiment [10] was “inactive” each time. Further, the Potency entry in [7] is “inactive”. For the same compound, the viability in experiment [9] is 153%.
For the compound `c1cncc(CN2CCC(n3ncc4c(N5CCOCC5)nc(-c5ccc6[nH]ccc6c5)nc43)CC2)c1`, the Potency in experiment [1] was 5.9 µM (active); in [2], 6.62 µM (active); in experiment [4], 5.9 µM (active); in experiment [5], 9.35 µM (active); in experiment [8], 13.2 µM (active); in [6], 2.64 µM (active). The Potency in experiment [9] is 23.5 µM (active); in experiment [10] it was 5.26 µM (active); in [7] it was 1.66 µM (active).
With `CN1C(C(=O)Nc2ccccn2)=C(O)c2sc(Cl)cc2S1(=O)=O`, the Potency in experiment [1] is 4.69 µM (active); in experiment [2], 4.69 µM (active); in experiment [4], 2.96 µM (active); in [5], 1.32 µM (active); in [8] it was 2.96 µM (active); in [6], 4.18 µM (active). For the same compound, the Potency in experiment [7] is 2.09 µM (active).
Regarding `Oc1cc2c(cc1O)C1c3ccc(O)c(O)c3OCC1(O)C2` (stereo not drawn), the Potency result in experiment [1], in experiment [2], in experiment [4], in [5], in experiment [8] and in experiment [6] was “inactive” each time. Besides, the viability in [9] is 120%.
As for `N#CC(=C(N)Sc1ccc(N)cc1)c1ccccc1C(F)(F)F`, the Potency in experiment [1] is 16.6 µM (active); in experiment [2], 6.62 µM (active); in experiment [5] it was 0.148 µM (active); in experiment [8] it was 16.6 µM (active); in [9], 7.43 µM (active). Moreover, in experiment [4], the Potency result is “inactive”.
`CC[C@@]1([C@@H]2O[C@@H]([C@H]3O[C@@](O)(CO)[C@H](C)C[C@H]3C)C[C@H]2C)CC[C@H]([C@]2(C)CC[C@]3(C[C@H](O)[C@@H](C)[C@@H]([C@@H](C)[C@@H](OC)[C@H](C)C(=O)O)O3)O2)O1`: the Potency was 0.0645 µM (active) in [1]; 0.512 µM (active) in experiment [2]; 0.724 µM (active) in experiment [4]; 0.229 µM (active) in [5]; 0.102 µM (active) in experiment [8]; 0.162 µM (active) in experiment [6]. The Potency in experiment [10] is 0.363 µM (active).
